Compound activity: PubChem BioAssay, National Center for Advancing Translational Sciences (NCATS)
Sfp PPTase inh – blocks B. subtilis Sfp PPTase activity | 310,000 compounds, 3.5% hits | AID 1490 | Q9F4F7 | Biochemical Sfp PPTase activity, qHTS | Potency, µM, for inactives: largest response in the series, negative = inhibition, actives largely listed as inhibitors;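 also: the enzyme is Sfp with the accession as filed and its product quenches rhodamine fluorescence; 0% = enzyme reaction without inhibitor and -100% = no enzyme wells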
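Sfp 15 nM + cpd, 15 min RT; start w/ rhodamine-CoA 5 uM, BHQ-2-YbbR 12.5 uM (final); 50 mM Hepes pH 7.6, 10 mM MgCl2, 0.01% NP-40, 0.01% BSA; read 525/598 nm at 0 and 30 min.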
PLK1 PBD block – blocks phosphopeptide binding to human PLK1 polo-box domain. P53350. 360,000 compounds, 2.8% hits. Potency, µM, for the others: max response, negative = inhibition, actives largely listed as inhibitors. Plk1 PBD binding of FITC phosphopeptide, fluorescence polarization; also: series mostly up to about 57 µM; % is scaled to controls: 0 for no effect and ±100 for the full control effect; nearly all actives have a fitted effect of over 65% in size
JMJD2A Tudor inh – blocks the human JMJD2A Tudor domain | Potency, µM (series often up to 114 µM), for inactives: top-dose activity change, negative = inhibition, actives largely listed as inhibitors | AlphaScreen JMJD2A-Tudor / H3K4me3 peptide binding | 390,000 compounds, 4.4% hits | O75164; also: % is scaled to controls: 0 for no effect and ±100 for the full control effect; nearly all actives have a fitted effect of over 50% in size
BAZ2B inh – blocks human BAZ2B | Potency, µM (top dose mostly 114 µM), inactives show at the highest dose activity change, negative = inhibition, most hits filed as inhibitors | AID 504333 | 360,000 compounds, 4.4% hits | Q9UIF8 | AlphaScreen BAZ2B-H3K14Ac peptide displacement; also: % is scaled to controls: 0 for no effect and ±100 for the full control effect; nearly all actives have a fitted effect of over 60% in size
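In this displacement format the biotinylated H3(5-23) peptide acetylated at Lys14 serves as ligand at 50 nM, with BAZ2B at 50 nM in PBS pH 7.4 containing 0.01% Tween-20. Donor and acceptor beads are 10 ug/mL final.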
G9a inh – G9a (human) methyltransferase inhibition; 350,000 compounds, 8.8% hits; Potency, µM (series often up to 102 µM), for the others: at the highest dose activity, negative = inhibition, actives largely listed as inhibitors; G9a H3K9 monomethylation, AlphaScreen, 2 h; also: % is scaled to controls: 0 for no effect and ±100 for the full control effect; nearly all actives have a fitted effect of over 75% in size
Target sequence (Q96KQ7 913-1193 limits assumed): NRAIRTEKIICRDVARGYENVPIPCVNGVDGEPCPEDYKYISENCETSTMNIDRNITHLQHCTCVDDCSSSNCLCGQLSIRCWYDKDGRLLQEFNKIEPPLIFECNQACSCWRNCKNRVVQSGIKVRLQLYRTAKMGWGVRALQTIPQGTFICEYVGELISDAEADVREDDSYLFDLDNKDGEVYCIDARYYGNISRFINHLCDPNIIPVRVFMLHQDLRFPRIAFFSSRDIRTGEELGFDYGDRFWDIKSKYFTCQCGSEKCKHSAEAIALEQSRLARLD
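Methyltransferase reactions run at room temperature for 2 h (20 nM enzyme, 500 nM biotin-H3K9 peptide, 20 uM SAM) after a 15 min compound preincubation; product detected by AlphaScreen beads and anti-H3K9me1 antibody.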
HP1b chromo inh – HP1-beta chromodomain-methylated histone interaction inhibition. P83916. AlphaScreen HP1-beta / biotin-H3K9me3 peptide binding. Potency, µM (doses to about 114 µM), for the others: at the highest dose activity change, negative = inhibition, most hits filed as inhibitors. 390,000 compounds, 0.56% hits; also: nearly all actives have a fitted effect of over 70% in size
Target sequence (P83916 whole entry, looked up): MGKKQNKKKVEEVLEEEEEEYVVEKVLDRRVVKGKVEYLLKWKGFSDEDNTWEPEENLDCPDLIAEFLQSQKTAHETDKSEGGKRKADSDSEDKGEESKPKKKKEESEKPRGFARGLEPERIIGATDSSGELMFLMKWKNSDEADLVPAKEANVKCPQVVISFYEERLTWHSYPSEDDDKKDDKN
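HP1-beta protein (50 nM final) preincubated 30 min at room temperature with biotinylated H3(1-18)K9me3 peptide (50 nM) in PBS pH 7.4, 0.01% Tween-20, then compound added for 30 min. AlphaScreen streptavidin donor/nickel chelate acceptor beads (10 ug/mL final), 30 min dark, luminescence read.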
The depositor's hits bear a star; [ ] = another dose, or the depositor's remark. Sampled rows, rich in hits. Any-hit rate of the full collection: about 12%. Calls follow the shape of the dose curve; as a rule, active = well fitted curve in the direction sought with a large enough effect; inconclusive = small, poorly fitted or top-dose-only effect, or another doubt; inactive = no such curve, though single readings can be large; an effect the other way counts as inactive or inconclusive. Potency is read from the fitted curve at half-maximal effect.

What do the screens show for `N#CC(c1ccc(Cl)cc1)c1ccc2c(C(F)(F)F)cc(C(F)(F)F)nc2n1` (stereo not drawn)?
Sfp PPTase inh: 11%; PLK1 PBD block: -14%; JMJD2A Tudor inh: 50µM*; BAZ2B inh: 32µM*; G9a inh: 11µM*; HP1b chromo inh: 8.9µM*

Results for COc1cc(C=NN2CCCCC2)cc(OC)c1OC ?
PLK1 PBD block: 1%

How did COC(=O)c1ccc(-c2ccco2)n1Cc1nc(-c2ccc(OC)c(OC)c2)oc1C do in these assays?
Sfp PPTase inh: 20µM*; PLK1 PBD block: -9%; JMJD2A Tudor inh: -35%; BAZ2B inh: inconclusive; G9a inh: inconclusive; HP1b chromo inh: -22%

Results for O=C(CCCc1ccccc1)c1ccccc1 ?
Sfp PPTase inh: 3%; PLK1 PBD block: 0%; JMJD2A Tudor inh: 146%; BAZ2B inh: 157%; G9a inh: 198%; HP1b chromo inh: 222%

Results for Cc1ccccc1NC(=O)Cn1c(=O)n(Cc2ccc3c(c2)OCO3)c(=O)c2ccc(C(=O)NC3CCCCC3)cc21 ?
JMJD2A Tudor inh: -14%; G9a inh: 6%[59 µM]; HP1b chromo inh: 19%

What do the screens show for `O=C(CN1C(=O)NC2(CCCC2)C1=O)N1CCN(c2ccccc2O)CC1`?
PLK1 PBD block: -12%; JMJD2A Tudor inh: -12%; BAZ2B inh: 0%; G9a inh: inconclusive; HP1b chromo inh: 35%

What do the screens show for `CCOC(=O)CNNC(=O)Nc1ccc(Cl)c(Cl)c1`?
Sfp PPTase inh: 1%; PLK1 PBD block: -5%; JMJD2A Tudor inh: -7%; BAZ2B inh: 0%; G9a inh: 26%; HP1b chromo inh: 33%

Results for Cc1cc(C)n2nc(CC(=O)NCc3ccc(F)cc3)nc2n1 ?
Sfp PPTase inh: -16%; PLK1 PBD block: 27µM*; JMJD2A Tudor inh: 71µM*; BAZ2B inh: 13%; G9a inh: inconclusive; HP1b chromo inh: 9%

What do the screens show for `CC(c1n[nH]c(=S)n1-c1ccc(Cl)cc1)N(C)C` (stereo not drawn)?
Sfp PPTase inh: -26%; PLK1 PBD block: -11%; JMJD2A Tudor inh: 7.9µM*; BAZ2B inh: -11%; G9a inh: 8.9µM*; HP1b chromo inh: -19%

How did CCn1c(C)cc(=S)c2ccccc21 do in these assays?
Sfp PPTase inh: inconclusive; PLK1 PBD block: -8%; JMJD2A Tudor inh: -26%[57.1 µM]; BAZ2B inh: -31%; G9a inh: 3.2µM*; HP1b chromo inh: 20%

What do the screens show for `O=C(Nc1ccccc1OC(=O)c1ccccc1)c1ccccc1`?
PLK1 PBD block: 1%; JMJD2A Tudor inh: -4%; HP1b chromo inh: 49%

What do the screens show for `CC(=O)Nc1n[nH]c(=S)s1`?
PLK1 PBD block: -14%; JMJD2A Tudor inh: 5µM*; HP1b chromo inh: inconclusive

Results for CCn1cnc2c(Nc3ccc(CC(=O)N=C(N)N)cc3)nc(C#N)nc21 ?
JMJD2A Tudor inh: -21%

Results for O=c1c2ccccc2sn1-c1ccccc1 ?
Sfp PPTase inh: 0.5µM*; PLK1 PBD block: 1.1µM*; JMJD2A Tudor inh: 4µM*; BAZ2B inh: 7.9µM*; G9a inh: inconclusive; HP1b chromo inh: inconclusive

How did Cc1ccccc1OC(C)C(=O)N1CCN(c2ccccn2)CC1 (stereo not drawn) do in these assays?
Sfp PPTase inh: 7%; PLK1 PBD block: -17%; JMJD2A Tudor inh: -14%; BAZ2B inh: -12%; G9a inh: 21%; HP1b chromo inh: 13%

How did CC1=CC(c2ccc(Cl)cc2)n2nc(NC(=O)CCCC(=O)O)nc2N1 (stereo not drawn) do in these assays?
Sfp PPTase inh: -13%; PLK1 PBD block: -15%; JMJD2A Tudor inh: 25µM*; BAZ2B inh: inconclusive; G9a inh: 50µM*; HP1b chromo inh: -3%
